About 83,000 compounds went through this panel and 20% of them were active in at least one assay; those are over-represented in the sample as a whole.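 A percent growth of 40 corresponds to 60% growth inhibition; 0 means no net growth; -100 means all cells died. Active threshold: below 10.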 Values without a mark were called inactive. Calls of active or inactive are those of the source.

For the experiment, the system named is SK-MEL-28 melanoma. The experiment can be described thus: NCI-60 one-dose screen, 48 h (100 = growth as untreated, 0 = no growth, -100 = all killed). The note with it: 10 µM unless noted. As for the experimental part: Growth inhibition of the SK-MEL-28 human tumor cell line is measured as a screen for anti-cancer activity. Cells are grown in 96 well plates and exposed to the test compound for 48 hours. Compounds are tested at a single concentration, which is 10^-5 M for most compounds. The reported endpoint is percent growth (GI% or GIPRCNT), where numbers from 0 - 100% represent growth inhibition, and numbers from -100% - 0 represent cell death. For example, a value of 40 represents 60% growth inhibition. A value of 0 means no net growth occurred over the course of the experiment. A value of -40 indicates 40% of cells at the beginning of the experiment died by the end of the experiment. A value of -100 means all cells are dead at the end of the experiment.
NCI-60 Human Tumor Cell Lines Screen was performed using the standard one-dose NCI protocol, which is described in more detail at https://dtp.cancer.gov/discovery_development/nci-60/default.htm.
Compounds with GIPRCNT values below 10 were considered active. Activity score was based on GIPRCNT using the following formula: […]
Score is 0 for GIPRCNT values of 100 or above, 50 for GIPRCNT values of 0, and 100 for GIPRCNT values of -100.
Take `CC(=O)OC[C@H]1OC(Sc2sc(C(=O)c3ccc(Cl)cc3)c(N)c2-c2nc3ccccc3s2)[C@H](OC(C)=O)[C@@H](OC(C)=O)[C@@H]1OC(C)=O` (stereo not given in full): the growth was 94.2%. To `COc1c(B(O)O)cc(C)cc1-c1nc2ccc3[nH]ncc3c2c2c1CCCC2` belongs 93.8%; to `O=c1c2cc(F)ccc2sc2c(NCCCNCCO)nc3ccccc3c12`, 28.1%; to `COc1ccc(-c2nc(NCCO)[nH]c(=O)c2C#N)cc1`, 108%. To `C=C1C(=O)O[C@H]2[C@H]1CC/C(COC(=O)NCCOCCOCC(=O)Nc1ccc(OC)c(C(N)=O)c1O)=C\CC[C@@]1(C)O[C@@H]21` belongs 47.1%; to `CCc1ccc(Oc2c(-c3ccc(OCCc4cccc(C(F)(F)F)c4)cc3O)n[nH]c2C(F)(F)F)cc1`, 44.3%; to `COc1c(N2CC3CCCN(C(C)=O)C3C2)c(F)cc2c(=O)c(C(=O)N[C@H]3C(O)[C@@H](O)C(CO)O[C@H]3O)cn(C3CC3)c12` (stereo not given in full), 112%.

For the compound `OC(COc1ccccc1)CN1CCN(c2ccc(Cl)cc2)CC1` (stereo not given), the growth was 96.9%. Consider `COC(=O)/C=C1\S/C(=N\Nc2ccc([N+](=O)[O-])cc2[N+](=O)[O-])N(C2CCCCC2)C1=O`, for which the growth was 86.5%. The result for `COc1c(B(O)O)cc(F)cc1-c1nc2ccc3[nH]ncc3c2c2c1CCCC2` reads 21.3%; that for `CCOC(=O)c1nc(Nc2ccc(C(C)=O)cc2)sc1C`, 102%; that for `O=C1c2cccc3cccc(c23)C(=O)N1Nc1nc(NC2CCCCC2)nc(N2CCOCC2)n1`, 101%. To `CC(C)(C)NC(=O)C(OC(=O)c1cccc(Cl)c1)c1ccc(Cl)cc1` (stereo not given) belongs 105%; to `c1cc2nc(-c3cn[nH]c3)c3c(c2cc1-c1cn[nH]c1)C1CCC3C1` (stereo not given), 73.7%.

For `COC1=C(C)C(=O)c2c(c(CCCl)c3n2CCC3O)C1=O` (stereo not given), the growth was -27.7% (active).

On to `COc1cc(C2CC(c3ccc(N(C)C)cc3)=NN2C(C)=O)cc(OC)c1OC` (stereo not given), for which the growth is 52.2%. The result for `Cc1cc2nc3ccc(N=Nc4ccc(N(C)C)cc4)cc3n(-c3ccccc3)c-2cc1=N` reads -96.6% (active).

In the case of `CCCCCCNC(=O)Oc1ccc(/C(=C(\C)c2ccc(Cl)cc2)c2ccc(OCCN3CCCCC3)cc2)cc1`, the growth was 29.4%. As to `COc1cc(C2CC(c3ccc(SC)cc3)=NN2C(C)=O)cc(OC)c1OC` (stereo not given), the growth was 75.3%. The result for `Cc1cccc(NCc2cn(-c3ccc(C(=O)O)cc3)nc2-c2ccc(C(=O)O)cc2)n1` reads 104%; that for `Fc1cc2c(cc1Cl)N(c1ncnc3ccc(-c4cnc5cnccn45)cc13)CC2`, 97.1%; that for `COc1ccc(C(=O)C[C@]2(O)C(=O)Nc3c(Cl)ccc(Cl)c32)cc1`, 60.4%. With `Cc1nc2nc(SCC(=O)O)[nH]c2c(=O)[nH]1`, the growth was 106%. To `COc1ccc(C(Cc2ccccc2)NCCN2CCOCC2)cc1` (stereo not given) belongs 103%. The result for `O=c1ccn(Cc2cn(-c3c4ccccc4nc4ccccc34)nn2)c(=O)[nH]1` reads 102%; that for `COc1ccc(C(=O)/C=C/c2sc(Cl)nc2Cl)cc1`, 53.2%. To `CNC(=O)c1cc(-n2ccc3cc(NC(=O)c4ccc(N5CCOCC5)c(C(F)(F)F)c4)ccc32)ccn1` belongs 82.2%.

With `NC1=NC(c2cccc(Br)c2)c2sc3ccc(Cl)cc3c2N1` (stereo not given), the growth is 118%. To `Cc1cccc2c1S/C(=C/c1ccc([N+](=O)[O-])cc1)C2=O` belongs 114%; to `CCN1C(=O)N(CC)C2Nn3c(s/c(=C4\C(=O)N(CCC(C)C)c5ccccc54)c3=O)=NC21` (stereo not given), 78.6%.

Turning to `CCCCNc1nc(NN2C(=O)c3cccc4cccc(c34)C2=O)nc(-n2cnc3ccccc32)n1`, the growth is 94.1%.

Consider `Cc1c(C(=O)NCCCc2ccccc2)sc2ncc(-c3ccc(Br)cc3)n12`, for which the growth is 104%. As for `Cc1ccc(/C=C2\Oc3ccc(O)c(O)c3C2=O)cc1`, the growth was 53.6%.

On to `COc1ccc(OC)c(/C=C/c2nnc(Nc3ccccc3)o2)c1`, for which the growth was 108%.

As to `CC(=O)N1CCN(c2ccc(OCC3CO[C@](Cn4ccnc4)(c4ccc(Cl)cc4Cl)O3)cc2)CC1` (stereo not given in full), the growth was 106%.

On to `Nc1nc(Cl)cc(=O)n1Cc1ccccc1`, for which the growth was 108%. To `O=C(N/N=C/[C@H](O)[C@H](O)[C@H](O)CO)c1ccc(NC(=O)c2cccnc2)cc1` belongs 112%; to `O=[N+]([O-])c1ccc(Oc2nc(Nc3ccc(O[C@H]4CO[C@H]5[C@@H]4OC[C@@H]5O)c(Cl)c3)ncc2F)c(Cl)c1`, 32.3%.

With `Cc1cc(N2CCCC2)nc(N(CCCNc2ccnc3cc(Cl)ccc23)Cc2ccccn2)n1`, the growth is 69.8%.

Consider `O=C1c2cccc3cccc(c23)C(=O)N1Nc1nc(N2CCOCC2)nc(N2CCN(c3ccccc3)CC2)n1`, for which the growth is 52.5%.

Values taken from PubChem BioAssay (NCI).
